In PubChem BioAssay (NCI):
About 83,000 compounds went through this panel and 20% of them were active in at least one assay; those are over-represented in the sample as a whole.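 Single-concentration screen, 48 h exposure, 96-well plates. Endpoint: percent growth. Below 10 = active.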 A number with no mark means an inactive call. Calls of active or inactive are those of the source.

What was measured:
Experiment in all cases: NCI-60 one-dose screen, 48 h (100 = growth as untreated, 0 = no growth, -100 = all killed)
HCT-15 colon = details: 10 µM unless noted
HT29 colon = details: 10 µM unless noted
SNB-75 CNS = details: 10 µM unless noted
SNB-19 CNS = details: 10 µM unless noted
U251 CNS = details: 10 µM unless noted
PC-3 prostate = details: 10 µM unless noted
SK-MEL-5 melanoma = details: 10 µM unless noted
UACC-62 melanoma = details: 10 µM unless noted
LOX IMVI melanoma = details: 10 µM unless noted
SK-MEL-28 melanoma = details: 10 µM unless noted
SK-MEL-2 melanoma = details: 10 µM unless noted
SN12C renal = details: 10 µM unless noted
UO-31 renal = details: 10 µM unless noted
TK-10 renal = details: 10 µM unless noted
ACHN renal = details: 10 µM unless noted
A498 renal = details: 10 µM unless noted
CCRF-CEM leukemia = details: 10 µM unless noted
MOLT-4 leukemia = details: 10 µM unless noted
EKVX NSCLC = details: 10 µM unless noted
CAKI-1 renal = details: 10 µM

Row | SMILES | growth (HCT-15 colon) | growth (HT29 colon) | growth (SNB-75 CNS) | growth (SNB-19 CNS) | growth (U251 CNS) | growth (PC-3 prostate) | growth (SK-MEL-5 melanoma) | growth (UACC-62 melanoma) | growth (LOX IMVI melanoma) | growth (SK-MEL-28 melanoma) | growth (SK-MEL-2 melanoma) | growth (SN12C renal) | growth (UO-31 renal) | growth (TK-10 renal) | growth (ACHN renal) | growth (A498 renal) | growth (CCRF-CEM leukemia) | growth (MOLT-4 leukemia) | growth (EKVX NSCLC) | growth (CAKI-1 renal)
1 | O=C1CN(CCN2CC(=O)NC(=O)C2)CC(=O)N1 | 114% | 110% | 76.1% | 99% | 100% | 89.8% | 87% | 86.5% | 93.7% | 121% | 113% | 104% | 71.8% | 107% | 103% | 103% | 107% | 28.5% | – | –
2 | C=C1C(=O)O[C@H]2[C@H]1CC/C(COC(=O)c1ccc(Br)cc1)=C\CC[C@@]1(C)O[C@@H]21 | -26.3% (active) | -51.8% (active) | 56% | 24% | 4.28% (active) | 20.3% | 8.33% (active) | -52.4% (active) | -94.6% (active) | -27% (active) | -24.5% (active) | -22% (active) | -89.8% (active) | 8.28% (active) | -93.4% (active) | 100% | -17.5% (active) | -27.2% (active) | – | –
3 | COc1ccccc1S(=O)(=O)Nc1ccc2c3c(cc(-c4ccoc4)nc13)C(=O)N2C | 66.6% | 43.8% | 16.6% | 75.9% | 77.9% | 66.9% | 56.6% | 38.3% | 51.9% | 75.6% | 74.8% | 82.3% | 39.9% | 37.5% | 70.6% | 71.7% | 76.5% | 75.8% | – | –
4 | CC(C(C(=O)N1CCCCC1)N1CCCCC1)N1CCCCC1 (centres undefined) | 107% | 105% | 100% | 103% | 97.9% | 107% | 112% | 102% | 107% | 107% | – | 102% | 94.9% | 101% | 116% | 119% | 116% | 79.8% | 112% | –
5 | CCN(CC)CC(=O)Nc1c(C)cccc1C | 98.1% | 111% | 95.5% | 106% | 106% | 100% | 93.2% | 105% | 100% | 110% | 104% | 98.8% | 83.2% | 116% | – | 102% | 103% | 104% | – | 94.3%
6 | O=C(Nc1ccc(Cl)c(Cl)c1)Nc1ccc(Cl)c([N+](=O)[O-])c1 | 5.16% (active) | 2.02% (active) | 16.2% | 15.1% | 6.28% (active) | -0.546% (active) | -90.2% (active) | 9.51% (active) | -19% (active) | 12.8% | -43.4% (active) | 6.3% (active) | 0.279% (active) | -0.585% (active) | 1.36% (active) | -25.9% (active) | 1.21% (active) | -30.9% (active) | – | –
7 | CCCC(=O)Oc1ccc(/C(=C(\C)c2ccc(Cl)cc2)c2ccc(OCCN(CC)CC)cc2)cc1 | -79.9% (active) | -50% (active) | -48.1% (active) | -38.1% (active) | -84.6% (active) | -15.4% (active) | -99.7% (active) | -42.2% (active) | -98% (active) | -69.8% (active) | -74.4% (active) | 35.3% | -65% (active) | – | -23.2% (active) | 11.5% | -18.6% (active) | -13.1% (active) | – | –
8 | Cc1ccc2c(c1)Nc1ccc(C)cc1C2(C)C | 96% | 79% | 83.9% | 115% | 100% | 90.6% | 97.9% | 100% | 101% | 105% | 88.9% | 103% | 91.3% | 102% | 112% | 118% | 92.8% | 73.4% | – | –
9 | Cc1ccc(-c2nc3c(N=Nc4ccc(S(N)(=O)=O)cc4)c(N)nn3c(N)c2C#N)cc1 | 82.5% | 35.8% | 49% | 58% | 31.8% | 32.4% | -52.2% (active) | 52.9% | 22.5% | 52.8% | 27% | 33.2% | 69% | 65.8% | – | 59.3% | 11.9% | 3.58% (active) | – | 41%
10 | CC(C)CNCC(=O)Nc1ccc(Cc2ccc(NC(=O)CNCC(C)C)cc2)cc1 | 50.2% | 15.8% | 65.7% | 72.6% | 50.5% | 25.8% | 40.3% | 64.6% | 60.4% | 80.4% | 87.6% | 49.7% | 38.4% | 84.8% | – | 47.2% | 26.4% | 23.1% | – | –
11 | OCc1cnccc1NC12CC3CC(CC(C3)C1)C2 | 103% | 88.7% | 105% | 101% | 98.9% | 102% | 98.3% | 104% | 96.7% | 105% | 95.1% | 105% | 90.1% | 99.1% | 101% | 94.7% | 95.9% | 88.8% | – | –
12 | CCCc1nn2c(CCC(=O)c3nc4ccc([N+](=O)[O-])cc4[nH]3)nnc2s1 | 100% | 106% | 97.2% | 109% | 108% | 100% | 119% | 98.7% | 95.5% | 103% | 87.5% | 101% | 80.7% | 133% | 102% | 123% | 109% | – | – | –
13 | CCC1CN2C(=N1)c1ccccc1-c1cc(Cl)ccc12 (centres undefined) | 18.3% | 5.27% (active) | 42.6% | 26.2% | 14.8% | 21.6% | -5.14% (active) | 3.38% (active) | 2.76% (active) | 70.7% | – | 18.5% | -43% (active) | 34.7% | 2.38% (active) | 56.9% | 13.4% | -24.8% (active) | 22.9% | –
14 | COC(=O)c1ccc2c(c1)Oc1ccc(Cl)cc1-c1cc(C)nn1-2 | 91.6% | 74.3% | 63.3% | 68.8% | 19.1% | 76% | 86% | 84.7% | 57.9% | 106% | 100% | 51.8% | 82.2% | – | 22.6% | 62.7% | 78.8% | 99.9% | – | –
15 | COc1ccc(NC(=O)COCCOCCNC[C@@H]2C(=O)O[C@H]3[C@H]2CC/C(COC(=O)OC/C2=C/CC[C@@]4(C)O[C@H]4[C@H]4OC(=O)[C@@H](CN(C)C)[C@@H]4CC2)=C\CC[C@@]2(C)O[C@@H]32)c(O)c1C(N)=O | 17.1% | 14% | 84.1% | 94.1% | 80.8% | 80.2% | 85.7% | 43% | 35.1% | -6.54% (active) | 68.3% | 40% | 2.07% (active) | -0.421% (active) | – | 96.2% | -9.68% (active) | -5.18% (active) | – | –
16 | C=C(C)[C@@H]1C/C=C(\COC(=O)[C@H](OC(C)=O)C(NC(=O)c2ccccc2)c2ccccc2)CC[C@H]2O[C@]2(C)CC/C=C(\C)CC1 (some centres undefined) | 89% [5 µM] | 62.8% [5 µM] | 57.5% [5 µM] | 80.2% [5 µM] | 71.4% [5 µM] | 32.1% [5 µM] | 71.4% [5 µM] | 62.3% [5 µM] | 72.9% [5 µM] | 77.1% [5 µM] | 76.2% [5 µM] | 82.1% [5 µM] | 51.9% [5 µM] | 85.8% [5 µM] | – | 84.9% [5 µM] | -89.5% [5 µM] (active) | 17.6% [5 µM] | – | –
17 | Nc1nccc(=S)[nH]1 | 98.7% | 75.3% | 94% | 104% | 102% | 102% | 111% | 90% | 100% | 106% | 97.7% | 101% | 98.3% | 95.6% | – | 108% | 113% | 92.8% | – | –
